# FECH inh: human FECH heme synthesis enzyme inhibition | P22830 | purified FECH, Ni-mesoporphyrin absorbance 550 nm | calls only at 10 µM (by protocol) | 3.3% of 20,000 active | AID 1671448;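 active = enzyme reaction rate more than 3 SD below the solvent-only control wells on the same plate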;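 also: lower slope than DMSO wells means FECH inhibition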
# Target sequence (P22830 whole entry, looked up): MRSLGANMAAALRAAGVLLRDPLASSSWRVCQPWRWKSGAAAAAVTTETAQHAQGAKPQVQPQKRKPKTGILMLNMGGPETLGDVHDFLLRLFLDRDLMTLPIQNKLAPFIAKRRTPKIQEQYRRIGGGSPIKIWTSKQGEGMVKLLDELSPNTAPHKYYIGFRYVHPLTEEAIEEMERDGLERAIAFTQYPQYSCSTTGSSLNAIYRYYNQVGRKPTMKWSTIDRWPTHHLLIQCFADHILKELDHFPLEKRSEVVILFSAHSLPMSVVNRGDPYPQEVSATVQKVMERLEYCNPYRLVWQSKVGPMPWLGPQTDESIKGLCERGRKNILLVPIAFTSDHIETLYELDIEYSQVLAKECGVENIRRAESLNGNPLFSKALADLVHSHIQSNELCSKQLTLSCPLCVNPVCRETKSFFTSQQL
# Starred values were filed as active, the others as inactive; i = inactive; + = active, no number. The full list was thinned out, with hits kept by preference.
SMILES,FECH inh
Cc1cc(C)n2nc(CN(C(=O)c3ccccc3Cl)c3ccc(F)cc3)nc2n1,i
COc1ccccc1NC(=O)Nc1nc(CC(=O)N2CCCCC2)cs1,i
CCN(CC)S(=O)(=O)N1CCC(C(=O)Nc2cccc(CCc3nc4ccccc4n3C)c2)CC1,+
COC(=O)c1sccc1NC(=O)C1CCN(c2ncnc3c2nc2n3CCCCC2)CC1,i
Cc1ccc(Cn2c(CNS(=O)(=O)c3ccc(C)cc3C)nc3cccnc32)cc1,i
CCCCNC(=O)CSC1=NS(=O)(=O)c2ccccc2N1CC,+
COc1ccc(Cl)cc1S(=O)(=O)N1CCC(n2c(C(F)(F)F)nc3cccnc32)CC1,i
Cc1cnc(NCc2ccc(C(=O)N(C)C)o2)nc1N(C)C,i
COc1cc(Cl)ccc1C(=O)N1CCNCC(CC(=O)O)C1 (stereo not given),i
CCc1cccc(N2C(=O)N(Cc3cc(F)cc(F)c3)c3ccccc3S2(=O)=O)c1,+
CCc1c(C)nc2ncnn2c1Sc1ccc(NC(=O)Nc2cc(OC)ccc2OC)cc1,i
COCCNC(=O)C1CCCN(C2CCN(C(=O)Cc3cc(C)no3)CC2)C1 (stereo not given),i
O=C(NCC1CCCN(Cc2ccncc2)C1)C1(C(F)(F)F)CC1 (stereo not given),i
Cc1ccc(NC(=O)Nc2nc(CC(=O)NCCc3ccc(S(N)(=O)=O)cc3)cs2)cc1,i
CSc1cccc(NC(=O)CN2CCN(Cc3ccccc3)S2(=O)=O)c1,i
Cc1ccc(CN2CCCN(Cc3c(F)cccc3Cl)S2(=O)=O)cc1,+
COCCNC(=O)c1nc[nH]c1C(=O)NCc1ccccc1,+
CC(C)NS(=O)(=O)c1ccc(N2C(=O)CCS2(=O)=O)cc1,i
COc1cc(C(=O)Nc2ccccc2Sc2c(C)c(C)nc3ncnn23)cc(OC)c1OC,i
CCOc1ccccc1C(=O)Nc1ccccc1Sc1c(CC)c(C)nc2ncnn12,i
CN(c1c(-c2ccc3c(c2)CCCC3)c(=O)c1=O)C1CCCCC1,i
Cc1ccc(S(=O)(=O)NCCn2c(C(F)(F)F)nc3cccnc32)c(C)c1,+
CCC(CO)N(Cc1ccc(F)cc1)Cc1cccc(C)n1 (stereo not given),i
CCn1c(C)cc(C)c(C(=O)N2CCCC3(CC2)CNC(=O)O3)c1=O (stereo not given),i
CCCc1nc(C(=O)NCCC2CN(C)CCO2)cs1 (stereo not given),i
SMILES,FECH inh
Cc1ccc(C2=CC(c3ccc(F)cc3)n3nc(NC(=O)c4ccccc4)nc3N2)cc1 (stereo not given),i
CCc1c(C)nc2ncnn2c1Sc1ccc(NC(=O)Nc2ccsc2C(=O)OC)cc1,+
CC(C)OCCCNc1nc(Nc2ccc(F)cc2)c2cnn(-c3ccccc3)c2n1,i
CNC(=O)[C@@H]1C[C@H](N)CN1Cc1cccn1-c1ccc(OC)cc1,i
Cc1ccc(NC(=O)COc2ccccc2)cc1OCc1cc(=O)n2cccc(C)c2n1,+
COc1ccc(-n2c(CN3CCN(S(=O)(=O)c4cc(F)cc(F)c4)CC3)nc3cccnc32)cc1,i
COCCCNC(=O)C1CCN(c2ccc(-c3ccc(C)cc3)nn2)CC1,i
CCCc1ccc(S(=O)(=O)NCc2nc3cccnc3n2C)cc1,+
CCCc1c(C)nc2ncnn2c1Sc1ccc(NC(=O)c2cccc(Cl)c2)cc1,+
O=C(C1CCCN(c2ncnc3c2nc2n3CCCCC2)C1)N1CCCC1 (stereo not given),i
CC(C)NC(=O)[C@@H]1C[C@@H](N)CN1C(=O)c1ccccc1-c1nccn1C,i
CCc1c(C)nc(SCc2nc(-c3ccc(Cl)cc3)oc2C)[nH]c1=O,i
CCC(=O)Nc1nc2n(n1)C(c1ccc(Cl)cc1)C=C(c1ccc(Cl)cc1)N2 (stereo not given),i
Cc1ccc(NC(=O)CN2CCN(Cc3cccc(C)c3)S2(=O)=O)cc1,+
CCc1nc(OCC(=O)NCc2cc(OC)ccc2OC)c2c(C)c(C)oc2n1,i
O=C(c1ccc(Cn2cnnn2)cc1)N1CCCC1c1nccs1 (stereo not given),i
Cc1cnc(Cn2ccnc2-c2cccc(C(F)(F)F)c2)cn1,i
Cn1c(=O)c(C(=O)Nc2ccc(Cl)cc2)nc2ccccc21,i
Cc1ccc(CNC(=O)CN2CCCN(Cc3cccc(C)c3)S2(=O)=O)cc1,i
COc1ccc(CNc2nc3nc(CN4CCc5ccccc5C4)cc(=O)n3[nH]2)cc1,+
Cc1cc(Nc2ccc(OC(=O)c3ccc(C)c(C)c3)cc2)n2nc(-c3cccnc3)nc2n1,i
O=C(Nc1nc(-c2ccccc2)ns1)N1CCc2[nH]cnc2C1c1cccnc1 (stereo not given),i
O=C(NCCc1ccccc1)c1cccn1-c1nnc(N2CCCCC2)s1,+
Cc1ccc(Cc2nc3nc4c(c(=O)n3[nH]2)CCCC4)cc1,i
Cc1cccc(CN(C)Cc2cn[nH]c2-c2ccc(F)cc2)c1O,i
SMILES,FECH inh
Cc1cc(N2CCCC2)nc(Nc2ccc(NC(=O)c3ccccc3F)cc2)n1,i
CCOC(=O)c1cc2ccsc2n1CC(=O)N(CC)c1ccccc1,+
CCOC(=O)c1c(NC(=O)c2cccs2)sc2c1CCN(C(C)C)C2,i
CC(=O)NCCc1cn(Cc2nc(-c3cc(F)cc(F)c3)oc2C)cn1,i
CCc1c(C)nc2ncnn2c1Sc1ccc(NC(=O)Nc2ccc(C)c(C)c2)cc1,i
CC(Cc1cnccn1)NC(=O)c1cccc(-c2cccc(F)c2)c1 (stereo not given),i
COc1ccc(OCc2nc(C(=O)N3CC4(C)CN(C)CC(C)(C3)C4)co2)cc1,+
CCc1c(C)nn(CCNC(=O)c2cnn3ccn(C)c23)c1C,i
COC(C)(C)CC(C)NCCc1nc2c(C)c(C)ccc2[nH]1 (stereo not given),i
COc1ccc(Nc2cc(C)nc(Nc3ccc(NC(=O)c4cc(Cl)ccc4OC)cc3)n2)cc1,i
Cc1cccc(OCCN2CCCN(C(=O)c3ccco3)CC2)c1C,i
CCNS(=O)(=O)c1ccc2c(c1)CCN2C(=O)CCC(=O)N1CCOCC1,i
CCN1C(SCC(=O)N2CCN(c3ccccc3F)CC2)=NS(=O)(=O)c2ccccc21,i
CCc1cccc(C)c1NC(=O)c1nc2ccccc2n(C)c1=O,i
O=C(CSc1cc(N2CCCCC2)ncn1)NC1CCCC1,+
CC1CCCN(C(=O)c2[nH]cnc2C(=O)NCc2ccccc2)C1 (stereo not given),i
O=C1CCC2(CCN1)CCN(C(=O)C/C=C/c1ccccc1)CC2,i
CN1C[C@@H](NC(=O)COc2ccccc2)C[C@H]1C(=O)N[C@H]1CCCCNC1=O,i
CCC(=O)Nc1ccccc1-c1nnc(SC(CC)C(=O)Nc2cccc(C)c2C)[nH]c1=O (stereo not given),i
CN(C)CC(=O)Nc1ccc(C(=O)Nc2cnc3n2CCCC3)cc1,i
O=[N+]([O-])c1cccc(S(=O)(=O)NCc2nc3cccnc3n2C2CCCC2)c1,i
CCCCCN(C)C(=O)c1[nH]cnc1C(=O)NCc1ccccc1,i
COc1ccccc1NC(=O)CN1CCN(Cc2ccc(F)cc2Cl)S1(=O)=O,i
Cc1cccc(CN2CCN(CC(=O)Nc3ccc(C)cc3C)S2(=O)=O)c1,i
CCOc1ccc(Nc2nc(NCC3CCCO3)nc3c2cnn3-c2ccccc2)cc1 (stereo not given),+
CCC(=O)Nc1cccc(C(=O)NCc2nc(Cc3cccs3)no2)c1,i
CC(Oc1ccc(-n2cnc(-c3ccccc3)c2)cc1)C(N)=O (stereo not given),i
